The values that follow come from publication PMC5540273 (PLoS ONE, 2017).

Each structure is given as a SMILES string.

Test systems include BLK; BMPR1A; BMPR1B; BMPR2; BMX; BRAF; BRSK1; BRSK2.
What all share (conditions): concentration: 1 μM, replicates: in singlicate; n = 1
The next test deals with T1, BIKE.
T1 construct: gene BMP2K

In the next test the test system is T2, BRK.
T2 construct: gene PTK6
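Note: KINOMEscan kinase panel screen.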

As to `Cc1ccccc1Cn1ccn2c(=O)cc(N3CCOCC3)nc12` [GSK2269905], the “%Inh” value is given as 16% in the test with BIKE; 10% in the test on BLK; 0% with BMPR1A; 0% in the test with BMPR1B; 0% with BMPR2; 3% with BMX. Moreover, the “%Inh” value stood at 0% with BRAF, 22% in the test on BRK, 0% in the test with BRSK1 and 98.6% with BRSK2.
`COc1ccc(CSc2nnc(-c3ccc4ncsc4c3)o2)cc1C(F)(F)F`: the “%Inh” value with BIKE was determined as 0%; with BLK, 0%; with BMPR1A, 17%; with BMPR1B, 0%; in the test with BMPR2 it was 0%; with BMX, 0%. Also, the “%Inh” value in the test on BRAF, in the test on BRK, in the test on BRSK1 and with BRSK2 was 0% throughout.
For `COc1ccc(Nc2nccc(N3CCC(NC(=O)C(C)c4ccc(Cl)cc4)C3)n2)cc1` (centres unmarked) [GSK1379735], the “%Inh” value in the test with BIKE amounted to 25%; in the test on BLK, 33%; in the test with BMPR1A, 19%; in the test on BMPR1B, 0%; in the test on BMPR2, 4%; in the test with BMX, 27%. Moreover, the “%Inh” value in the test on BRAF came to 0%; in the test on BRK, 0%; in the test with BRSK1 it was 7%; in the test with BRSK2 it was 0%.
As for `Cc1c(Cn2c3ccccc3n3c(=O)cc(N4CCOCC4)nc23)cccc1C(F)(F)F` [GSK2306394], the “%Inh” value with BIKE came to 7%; in the test with BLK, 34%; in the test on BMPR1A, 0%; in the test with BMPR1B, 0%; with BMPR2, 0%; in the test on BMX, 0%. Moreover, the “%Inh” value is listed as 8% in the test on BRAF, 3% with BRK, 0% in the test with BRSK1 and 0% with BRSK2.
As to `CC(=O)c1c(C)c2cnc(Nc3ccc(N4CCNCC4)cn3)nc2n(C2CCCC2)c1=O`, the “%Inh” value turned out to be 0% in the test with BIKE; 0% in the test on BLK; 15% with BMPR1A; 0% in the test with BMPR1B; 0% in the test with BMPR2; 0% in the test with BMX. Besides, the “%Inh” value with BRAF, in the test with BRK, in the test on BRSK1 and in the test with BRSK2 was 0% in each case.
Take `Cc1cccc2c(-c3ccncn3)c(-c3ccc(F)cc3)nn12` [GW515532]: the “%Inh” value in the test on BIKE was 10%; in the test with BLK, 33%; in the test on BMPR1A, 0%; in the test with BMPR1B it was 0%; with BMPR2, 0%; in the test on BMX, 0%. The “%Inh” value in the test with BRAF is given as 22%; with BRK it was 0%; in the test with BRSK1, 6%; in the test on BRSK2, 10%.
In the case of `CS(=O)(=O)Cc1ccc(Nc2nccc(-c3c(-c4cccc(NC(=O)C5CCCCC5)c4)nn4ncccc34)n2)cc1` [GSK350559], the “%Inh” value in the test with BIKE was determined as 1%; with BLK it was 0%; with BMPR1A, 0%; in the test with BMPR1B, 19%; in the test with BMPR2 it was 24%; with BMX it was 37%. Besides, the “%Inh” value is given as 20% with BRAF, 2% in the test on BRK, 0% with BRSK1 and 0% in the test with BRSK2.
Regarding `Nc1nccc(-c2c(-c3ccc(F)cc3)ncn2C2CCN(Cc3ccccc3)CC2)n1` [SB-219980], the “%Inh” value in the test on BIKE amounted to 0%; with BLK it was 0%; with BMPR1A, 0%; in the test on BMPR1B it was 2%; in the test with BMPR2 it was 0%; in the test on BMX, 0%. Besides, the “%Inh” value in the test with BRAF, in the test on BRK, with BRSK1 and with BRSK2 was 0% in each case.
Turning to `CNc1cc(-c2ccc3c(N)n[nH]c3c2)nc(N)n1` [GSK2224810], the “%Inh” value is given as 74% in the test with BIKE; 0% with BLK; 16% in the test with BMPR1A; 78% in the test with BMPR1B; 5% in the test on BMPR2; 15% in the test with BMX. The “%Inh” value came out at 0% in the test with BRAF, 6% with BRK, 2% in the test with BRSK1 and 0% with BRSK2.
For `Fc1ccc(-c2nc3n(c2-c2ccncc2)CCS3)cc1` [GI98581], the “%Inh” value is on record as 32% in the test with BIKE; 45% in the test with BLK; 0% with BMPR1A; 0% in the test with BMPR1B; 0% in the test with BMPR2; 12% in the test with BMX. Moreover, the “%Inh” value in the test on BRAF is 0%; in the test on BRK, 13%; in the test on BRSK1 it was 0%; in the test with BRSK2 it was 0%.
For the molecule `COc1nccc(-c2c(-c3ccc(F)cc3)ncn2CCCN2CCOCC2)n1` [SB-282852], the “%Inh” value in the test on BIKE was 0%; in the test with BLK, 0%; in the test on BMPR1A, 0%; in the test with BMPR1B, 0%; in the test on BMPR2, 25%; with BMX, 0%. Also, the “%Inh” value with BRAF was determined as 20%; with BRK, 0%; in the test with BRSK1 it was 0%; in the test on BRSK2 it was 0%.
With `O=C(Nc1n[nH]c2cc(-c3ccsc3)ccc12)C1CC1` [SB-732932], the “%Inh” value is given as 54% with BIKE; 0% in the test with BLK; 27% with BMPR1A; 22% in the test with BMPR1B; 32% with BMPR2; 15% with BMX. Further, the “%Inh” value came out at 9% with BRAF, 0% with BRK, 59% in the test on BRSK1 and 61% in the test on BRSK2.
Consider `Cc1cnc(N)c(/C=C/c2cncc(C(=O)NCCc3ccc(Cl)cc3Cl)c2)c1.Cl` [GSK190937], for which the “%Inh” value is given as 23% in the test on BIKE; 3% in the test on BLK; 0% in the test with BMPR1A; 0% with BMPR1B; 0% in the test on BMPR2; 19% with BMX. The “%Inh” value is 1% in the test on BRAF, 7% in the test with BRK, 0% in the test on BRSK1 and 0% in the test with BRSK2.
Consider `Cc1ccc(NC(=O)Nc2ccccc2)cc1-c1ccc(C(=O)Nc2ccncc2)cc1` [GSK1398471], for which the “%Inh” value is recorded as 20% with BIKE; 33% in the test with BLK; 0% with BMPR1A; 0% with BMPR1B; 0% with BMPR2; 18% in the test on BMX. Moreover, the “%Inh” value worked out at 32% with BRAF, 15% in the test on BRK, 9% with BRSK1 and 2% in the test with BRSK2.
As to `CC(=O)c1c(C)c2cnc(Nc3ccn(C)n3)nc2n(C2CCCC2)c1=O`, the “%Inh” value is 22% in the test with BIKE; 0% in the test with BLK; 0% with BMPR1A; 0% in the test on BMPR1B; 0% in the test on BMPR2; 0% in the test with BMX. The “%Inh” value with BRAF came to 3%; in the test with BRK, 8%; in the test with BRSK1 it was 0%; in the test with BRSK2, 0%.
Consider `CC(C)c1ccc(O)cc1Nc1ccnc2ccc(C(F)(F)F)cc12` [GW482059], for which the “%Inh” value in the test on BIKE stood at 13%; with BLK, 30%; in the test with BMPR1A it was 0%; in the test with BMPR1B, 0%; with BMPR2, 0%; in the test with BMX, 0%. The “%Inh” value with BRAF worked out at 0%; with BRK it was 0%; with BRSK1 it was 1%; with BRSK2, 5%.
Regarding `O=C(Nc1n[nH]c2nc(-c3ccco3)c(Br)cc12)C1CCN(Cc2ccccc2)C1.O=C(O)[C@H](O)[C@@H](O)C(=O)O` (centres unmarked) [SB-742034], the “%Inh” value with BIKE was determined as 0%; in the test on BLK it was 0%; with BMPR1A, 32%; in the test on BMPR1B, 10%; in the test with BMPR2 it was 16%; with BMX it was 0%. Also, the “%Inh” value in the test on BRAF is given as 0%; in the test with BRK, 9%; with BRSK1, 18%; with BRSK2, 37%.
